Results as given in PubChem BioAssay (NCATS).
“And” between values parts separate entries of the source, which are not always exact repeats. Identical values can stand only once. Results filed as inconclusive are left out. Entries that show only a call come without a potency. Some compounds were tested as several samples or in several runs, with calls that do not always agree. The source made the active and inactive calls. Unless noted, the call rests on the fitted dose curve; in most records, active means well fitted curve in the direction sought with a large enough effect; inconclusive means small, poorly fitted or top-dose-only effect, or another doubt; inactive means no such curve, though single readings can be large; an effect the other way counts as inactive or inconclusive.

Tests used:
[1] = P-glycoprotein substrates identified in KB-8-5-11 adenocarcinoma cell line, qHTS therapeutic library screen (AID 1346987); further: nearly all actives have a fitted effect of over 65% in size; further: potency means the concentration at half of the fitted maximal effect
Method in brief: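 Steps: plate 500 KB-8-5-11 cells/well in DMEM + 10% FCS (colchicine removed); pin compounds in dose-response; incubate 72 h, 37 degree C, 5% CO2; add CellTiter-Glo, 5 min; read luminescence.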

[2] = Natriuretic polypeptide receptor (hNpr1) antagonism - Pilot counterscreen GloSensor control cell line (AID 1347045; calls by dose curve; further: series mostly up to about 38 µM)
Method in brief: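 Luminescence was read before and 20 min after adding 50 uM SNP, which stimulates soluble guanylyl cyclase. The HEK293 cells expressing the GloSensor cGMP sensor had been preloaded with 2% reagent for 2 h and treated with compound.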

[3] = target: Atrial natriuretic peptide receptor 1 (Homo sapiens) (UniProt P16066); assay: Natriuretic polypeptide receptor (hNpr1) antagonism - Pilot screen (AID 1347049; calls by dose curve;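 further: agonist-evoked cGMP luminescence read 20 min after hNppA addition; series mostly up to about 58 µM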)
Atrial natriuretic peptide receptor 1 (Homo sapiens), sequence (P16066 whole entry, looked up): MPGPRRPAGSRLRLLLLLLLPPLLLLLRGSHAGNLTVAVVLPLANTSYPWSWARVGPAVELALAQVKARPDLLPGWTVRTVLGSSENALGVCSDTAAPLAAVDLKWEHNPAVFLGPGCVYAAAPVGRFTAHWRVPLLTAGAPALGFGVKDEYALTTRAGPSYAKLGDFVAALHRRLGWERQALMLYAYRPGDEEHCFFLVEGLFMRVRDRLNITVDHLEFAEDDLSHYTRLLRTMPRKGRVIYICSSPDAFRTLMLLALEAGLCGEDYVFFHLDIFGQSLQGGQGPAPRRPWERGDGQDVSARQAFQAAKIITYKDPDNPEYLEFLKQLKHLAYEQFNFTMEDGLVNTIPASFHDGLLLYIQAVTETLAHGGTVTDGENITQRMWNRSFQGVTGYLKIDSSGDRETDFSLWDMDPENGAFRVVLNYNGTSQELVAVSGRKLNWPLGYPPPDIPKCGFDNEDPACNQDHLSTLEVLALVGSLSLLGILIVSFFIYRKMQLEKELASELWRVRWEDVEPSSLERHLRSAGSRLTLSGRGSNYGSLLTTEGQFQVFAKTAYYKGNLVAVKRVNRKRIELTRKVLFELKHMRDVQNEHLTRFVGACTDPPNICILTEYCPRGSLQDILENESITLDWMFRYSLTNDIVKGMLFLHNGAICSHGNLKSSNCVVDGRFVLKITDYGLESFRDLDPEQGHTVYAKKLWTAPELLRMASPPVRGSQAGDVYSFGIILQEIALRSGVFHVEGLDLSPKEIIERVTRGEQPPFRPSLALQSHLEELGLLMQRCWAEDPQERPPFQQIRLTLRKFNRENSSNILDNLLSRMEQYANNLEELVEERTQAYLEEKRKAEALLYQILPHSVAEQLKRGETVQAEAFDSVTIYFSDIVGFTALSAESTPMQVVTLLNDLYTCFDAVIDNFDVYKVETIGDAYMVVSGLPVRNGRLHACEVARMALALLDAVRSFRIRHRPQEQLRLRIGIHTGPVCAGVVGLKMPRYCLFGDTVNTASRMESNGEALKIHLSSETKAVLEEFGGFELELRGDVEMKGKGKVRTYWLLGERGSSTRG
Method in brief: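 Readout is cGMP-driven firefly luciferase luminescence in HEK293 cells carrying hNpr1 and a PDE5-domain GloSensor, read before and 20 min after 0.1 nM hNppA stimulation. Cells had 2% substrate reagent for 2 h and test compound for 30 min.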

[4] = target: Atrial natriuretic peptide receptor 2 (Homo sapiens) (UniProt P20594); assay: Natriuretic polypeptide receptor (hNpr2) antagonism - Pilot subtype selectivity assay (AID 1347050; calls by dose curve)
Atrial natriuretic peptide receptor 2 (Homo sapiens), sequence (P20594 whole entry, looked up): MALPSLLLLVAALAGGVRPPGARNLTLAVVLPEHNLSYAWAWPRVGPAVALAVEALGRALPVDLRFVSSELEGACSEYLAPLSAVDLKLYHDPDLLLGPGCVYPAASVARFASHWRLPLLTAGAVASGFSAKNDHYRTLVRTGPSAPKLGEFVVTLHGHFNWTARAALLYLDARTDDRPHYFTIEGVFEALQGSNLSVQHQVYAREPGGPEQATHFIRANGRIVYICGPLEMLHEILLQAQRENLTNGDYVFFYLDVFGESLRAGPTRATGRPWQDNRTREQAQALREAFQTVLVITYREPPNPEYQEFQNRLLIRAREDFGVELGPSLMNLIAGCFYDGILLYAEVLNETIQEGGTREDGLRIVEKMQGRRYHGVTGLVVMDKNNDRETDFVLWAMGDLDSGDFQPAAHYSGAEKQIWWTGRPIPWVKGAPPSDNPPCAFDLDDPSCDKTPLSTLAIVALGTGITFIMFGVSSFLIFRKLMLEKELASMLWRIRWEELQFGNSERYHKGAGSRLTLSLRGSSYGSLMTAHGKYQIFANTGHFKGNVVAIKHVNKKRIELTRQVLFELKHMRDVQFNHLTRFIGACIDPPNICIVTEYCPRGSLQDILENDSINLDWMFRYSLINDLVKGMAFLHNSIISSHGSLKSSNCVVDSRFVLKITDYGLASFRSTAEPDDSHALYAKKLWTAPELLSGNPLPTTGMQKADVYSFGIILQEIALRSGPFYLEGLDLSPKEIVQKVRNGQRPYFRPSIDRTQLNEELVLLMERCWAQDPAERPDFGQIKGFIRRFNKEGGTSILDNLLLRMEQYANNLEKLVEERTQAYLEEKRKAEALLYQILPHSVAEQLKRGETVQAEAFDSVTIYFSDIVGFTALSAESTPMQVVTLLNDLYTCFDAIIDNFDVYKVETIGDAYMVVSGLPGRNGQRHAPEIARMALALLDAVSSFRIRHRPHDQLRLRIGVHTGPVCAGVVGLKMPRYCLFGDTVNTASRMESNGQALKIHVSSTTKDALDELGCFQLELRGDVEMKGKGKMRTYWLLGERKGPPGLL
Method in brief: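 Pilot selectivity screen against hNpr2: HEK293 cGMP-sensor cells are treated with LOPAC1280 compounds, then with hNppC peptide at 1 nM final. The cGMP-driven luminescence change over 20 min at room temperature is the read-out.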

[5] = NS1 protein of Zika virus - qHTS assay to identify small molecule inhibitors in human HEK 293 cells (AID 1347053); further: nearly all actives have a fitted effect of over 55% in size; further: potency means the concentration at half of the fitted maximal effect
Method in brief: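 Inhibition of NS1 expression was scored in HEK 293 cells given compound 1 h ahead of MR766 virus (MOI = 0.5). Following 24 h at 37 C, two anti-NS1 antibodies generated a TR-FRET signal, scaled between uninfected and infected controls.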

[6] = target: T1, Tyrosine-protein phosphatase non-receptor type substrate 1 (Homo sapiens) + Leukocyte surface antigen CD47 (Homo sapiens) (UniProt P78324+Q08722); assay: CD47-SIRPalpha protein protein interaction - LANCE assay qHTS validation (AID 1347057; active means well fitted curve in the direction sought with a large enough effect in the signal ratio, with a control signal flat, not every such curve was filed as active; the % refers to the signal ratio; further: series mostly up to about 38 µM)
T1 sequence (P78324 whole entry, looked up): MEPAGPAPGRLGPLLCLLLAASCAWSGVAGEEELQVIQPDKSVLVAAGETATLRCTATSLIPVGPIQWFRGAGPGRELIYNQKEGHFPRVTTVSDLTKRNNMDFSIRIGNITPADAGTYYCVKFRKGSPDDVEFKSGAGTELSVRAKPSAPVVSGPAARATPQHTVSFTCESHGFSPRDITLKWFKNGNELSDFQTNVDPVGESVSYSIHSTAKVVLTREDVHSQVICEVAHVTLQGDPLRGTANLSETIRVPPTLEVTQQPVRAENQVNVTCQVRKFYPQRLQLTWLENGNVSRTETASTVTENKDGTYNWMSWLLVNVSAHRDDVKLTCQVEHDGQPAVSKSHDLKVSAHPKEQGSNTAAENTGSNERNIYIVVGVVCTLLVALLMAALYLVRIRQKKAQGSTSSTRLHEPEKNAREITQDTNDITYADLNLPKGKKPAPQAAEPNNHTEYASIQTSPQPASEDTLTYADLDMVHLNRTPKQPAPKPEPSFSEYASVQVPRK
T1 sequence (Q08722 whole entry, looked up): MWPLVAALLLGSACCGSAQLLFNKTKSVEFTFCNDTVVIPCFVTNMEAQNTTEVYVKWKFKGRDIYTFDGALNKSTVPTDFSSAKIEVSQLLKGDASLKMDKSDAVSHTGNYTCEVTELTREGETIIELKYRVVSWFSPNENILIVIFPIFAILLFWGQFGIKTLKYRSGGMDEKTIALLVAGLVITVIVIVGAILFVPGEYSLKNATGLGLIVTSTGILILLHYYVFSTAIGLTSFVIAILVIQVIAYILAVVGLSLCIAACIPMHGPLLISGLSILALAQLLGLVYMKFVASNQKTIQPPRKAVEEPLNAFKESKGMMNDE
Method in brief: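 First, His-tagged CD47 and Eu-labelled anti-His antibody met the compound for 30 min; next, site-specifically biotinylated SIRPalpha was added for 30 min; finally streptavidin-APC was added before reading the TR-FRET ratio.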

[7] = target: T1, Tyrosine-protein phosphatase non-receptor type substrate 1 (Homo sapiens) + Leukocyte surface antigen CD47 (Homo sapiens); assay: CD47-SIRPalpha protein protein interaction - HTRF assay qHTS validation (AID 1347058; active means well fitted curve in the direction sought with a large enough effect in the signal ratio, not every such curve was filed as active; the % refers to the signal ratio;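 further: recombinant soluble extracellular CD47 with His tag and biotinylated SIRPalpha domains; series mostly up to about 38 µM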)
Method in brief: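 TR-FRET read (Ch1/Ch2 ratio) of soluble extracellular CD47 and Avi-biotinylated SIRPalpha domains in PBS pH 7.4 with 0.05% IGEPAL; 7-point compound titration. Sequential 30 min room-temperature steps; non-biotinylated SIRPalpha as control inhibitor.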

[8] = target: T1, Tyrosine-protein phosphatase non-receptor type substrate 1 (Homo sapiens) + Leukocyte surface antigen CD47 (Homo sapiens); assay: CD47-SIRPalpha protein protein interaction - Alpha assay qHTS validation (AID 1347059);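 further: bead proximity luminescence from CD47 binding SIRPalpha after compound preincubation with SIRPalpha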
Method in brief: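 Binding is measured by AlphaScreen proximity: Ni-NTA acceptor beads capture His-CD47, streptavidin donor beads capture biotin-SIRPalpha. Each of three additions (SIRPalpha with compound, CD47, beads) incubates 30 min at room temperature protected from light.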

[9] = target: Parathyroid hormone/parathyroid hormone-related peptide receptor (Homo sapiens) (UniProt Q03431); assay: qHTS for PTHR1 Agonists: Optimization Screen against the NCGC LOPAC library (AID 1347079);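 further: GloSensor cAMP luminescence in HEK-293 GP2 cells expressing human PTHR1 with IBMX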
Parathyroid hormone/parathyroid hormone-related peptide receptor (Homo sapiens), sequence (Q03431 whole entry, looked up): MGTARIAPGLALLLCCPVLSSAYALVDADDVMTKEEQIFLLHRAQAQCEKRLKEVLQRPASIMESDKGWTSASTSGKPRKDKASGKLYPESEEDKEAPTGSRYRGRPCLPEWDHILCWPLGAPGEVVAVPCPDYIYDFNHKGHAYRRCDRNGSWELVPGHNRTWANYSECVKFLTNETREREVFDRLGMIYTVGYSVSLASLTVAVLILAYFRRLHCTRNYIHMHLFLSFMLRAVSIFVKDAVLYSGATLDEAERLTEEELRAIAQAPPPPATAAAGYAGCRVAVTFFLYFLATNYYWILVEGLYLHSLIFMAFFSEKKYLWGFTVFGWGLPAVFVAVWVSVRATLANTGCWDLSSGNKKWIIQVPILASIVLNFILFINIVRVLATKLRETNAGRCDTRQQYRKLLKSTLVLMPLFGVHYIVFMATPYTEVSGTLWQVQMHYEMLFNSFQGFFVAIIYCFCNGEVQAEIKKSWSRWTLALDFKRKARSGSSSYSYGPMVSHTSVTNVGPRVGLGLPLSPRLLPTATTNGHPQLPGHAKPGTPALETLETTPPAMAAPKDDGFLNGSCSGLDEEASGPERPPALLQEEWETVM
Method in brief: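 Agonist readout: GloSensor cAMP luminescence, read after 15 min at room temperature. HEK-293-derived GP2 line carries PTHR1; compounds tested as a titration for 1 hr at 37C in presence of IBMX. M-PTH (1-15) served as control.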

[10] = qHTS for Inhibitors of the Functional Ribonucleoprotein Complex (vRNP) of Lassa (LASV) Arenavirus: LASV Primary Screen - GLuc reporter signal (AID 1347082; calls by dose curve; tested in HEK293 reporter line; further: nearly all actives have a fitted effect of over 60% in size; further: potency means the concentration at half of the fitted maximal effect)
[11] = qHTS for Inhibitors of the Functional Ribonucleoprotein Complex (vRNP) of Lassa (LASV) Arenavirus: Viability assay - alamar blue signal for LASV Primary Screen (AID 1347083; calls by dose curve; tested in HEK293 reporter line; further: nearly all actives have a fitted effect of over 80% in size; further: potency means the concentration at half of the fitted maximal effect)
[12] = qHTS for Inhibitors of the Functional Ribonucleoprotein Complex (vRNP) of Lymphocytic Choriomeningitis Arenaviruses (LCMV): Viability assay - alamar blue signal for LCMV Primary Screen (AID 1347085; calls by dose curve; tested in HEK293 reporter line; further: nearly all actives have a fitted effect of over 80% in size; further: potency means the concentration at half of the fitted maximal effect)
[13] = target: Nucleoprotein (Lymphocytic choriomeningitis virus (strain Armstrong)) (UniProt P09992); assay: qHTS for Inhibitors of the Functional Ribonucleoprotein Complex (vRNP) of Lymphocytic Choriomeningitis Arenaviruses (LCMV): LCMV Primary Screen - GLuc reporter signal (AID 1347086; calls by dose curve; further: series mostly up to about 57 µM; nearly all actives have a fitted effect of over 70% in size)
Nucleoprotein (Lymphocytic choriomeningitis virus (strain Armstrong)), sequence (P09992 whole entry, looked up): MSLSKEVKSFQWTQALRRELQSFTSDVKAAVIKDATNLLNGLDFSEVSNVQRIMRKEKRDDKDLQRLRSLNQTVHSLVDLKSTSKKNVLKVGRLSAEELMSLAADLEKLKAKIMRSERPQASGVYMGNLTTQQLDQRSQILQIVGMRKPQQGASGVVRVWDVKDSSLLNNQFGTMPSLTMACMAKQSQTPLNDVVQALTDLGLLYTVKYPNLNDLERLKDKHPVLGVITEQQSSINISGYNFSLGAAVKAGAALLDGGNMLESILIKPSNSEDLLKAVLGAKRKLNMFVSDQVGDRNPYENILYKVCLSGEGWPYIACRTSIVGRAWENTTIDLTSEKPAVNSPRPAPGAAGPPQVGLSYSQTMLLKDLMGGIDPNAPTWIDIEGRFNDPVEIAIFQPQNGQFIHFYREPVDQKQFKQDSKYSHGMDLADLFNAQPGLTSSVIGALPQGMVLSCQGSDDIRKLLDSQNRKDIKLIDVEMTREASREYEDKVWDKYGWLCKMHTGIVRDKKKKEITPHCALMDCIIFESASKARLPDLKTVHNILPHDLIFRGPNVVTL

[14] = qHTS of pediatric cancer cell lines to identify multiple opportunities for drug repurposing: Primary screen for TC32 cells (AID 1347089); further: nearly all actives have a fitted effect of over 60% in size; further: potency means the concentration at half of the fitted maximal effect
Method in brief: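 In the primary qHTS, MIPE compounds were tested at 11 concentrations (0.78 nM to 46 µM) and NPC compounds at 8 (0.59 nM to 46 µM) on TC32 cells for 48 h. CellTiter-Glo luminescence gave viability.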

[15] = qHTS of pediatric cancer cell lines to identify multiple opportunities for drug repurposing: Primary screen for DAOY cells (AID 1347090); further: nearly all actives have a fitted effect of over 55% in size; further: potency means the concentration at half of the fitted maximal effect
Method in brief: (§1)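 Cell viability, CellTiter-Glo luminescence; 500-1,000 cells/well, 8- or 11-point titration, 48 h compound exposure at 37 degrees C, 5% CO2. Controls: DMSO neutral, bortezomib 2.3 µM final as positive.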

[16] = qHTS of pediatric cancer cell lines to identify multiple opportunities for drug repurposing: Primary screen for SJ-GBM2 cells (AID 1347091); further: potency means the concentration at half of the fitted maximal effect
Method in brief: as §1

[17] = P-glycoprotein substrates identified in KB-3-1 adenocarcinoma cell line, qHTS therapeutic library screen (AID 1346986); further: nearly all actives have a fitted effect of over 60% in size
Method in brief: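 Cells seeded 500/well in DMEM/10% FCS; compounds pinned in dose-response; 72 h incubation; CellTiter-Glo added, 5 min, luminescence. KB-8-5-11 run ±tariquidar to test reversal of P-gp resistance.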

[18] = qHTS of pediatric cancer cell lines to identify multiple opportunities for drug repurposing: Primary screen for A673 cells (AID 1347092); further: nearly all actives have a fitted effect of over 45% in size; further: potency means the concentration at half of the fitted maximal effect
Method in brief: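 48 h compound exposure, A673, 500-1,000 cells/well, 37 degrees C/5% CO2. MIPE: 11-point, 0.78 nM-46 µM; NPC: 8-point, 0.59 nM-46 µM (final). Readout CellTiter-Glo luminescence after 15 min RT.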

[19] = Identifying Small Molecule Inhibitors of Pancreatic Cancer Stem Cells (A278, Adherent) (AID 1259361); further: nearly all actives have a fitted effect of over 35% in size
Method in brief: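 Adherent (2D) versus sphere (3D) formats; spheres generated 14 d in SCM beforehand. Compound transferred by pin tool after 4 h, 48 h incubation, CellTiter-Glo endpoint.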

[20] = Identifying Small Molecule Inhibitors of Pancreatic Cancer Stem Cells (Panc1, Adherent) (AID 1259362); conditions: Potency: viability; further: potency means the concentration at half of the fitted maximal effect
Method in brief: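 After a 4 h attachment period, compounds were pinned into wells and cultures held 48 h under standard incubator conditions. Viability was then measured as CellTiter-Glo luminescence following 10 min at room temperature.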

Row | SMILES | Potency [1] | Potency [2] | Potency [3] | Potency [4] | Potency [5] | outcome [6] | outcome [7] | Potency [8] | outcome [9] | Potency [10] | Potency [11] | Potency [12] | Potency [13] | Potency [14] | Potency [15] | Potency [16] | Potency [17] | Potency [18] | IC50 (viability decrease) [19] | Potency [20]
1 | CCCN1CCC[C@H](c2cccc(O)c2)C1 | inactive | inactive | inactive | inactive | inactive | inactive | inactive | inactive | inactive | inactive | inactive | inactive | inactive |  |  |  |  |  |  | 
2 | CC[C@@H](C(N)=O)N1CCCC1=O | inactive | inactive | inactive | inactive | inactive | inactive | inactive | inactive | inactive |  |  | inactive | inactive | inactive | inactive | inactive |  |  |  | 
3 | COc1ccc2c(c1)CN(C)CC2c1ccc(Cl)c(Cl)c1 (centres undefined) | inactive |  |  |  | inactive |  |  |  |  | inactive | 7.69 µM (active) | inactive | inactive | inactive | inactive | 18.7 µM (active) | inactive |  |  | 
4 | O=c1[nH]c2ccccc2n1C1CCN(Cc2ccc(-c3[nH]c4cc5ncnc5cc4nc3-c3ccccc3)cc2)CC1 | inactive |  |  |  | 18.7 µM (active) |  |  |  |  |  |  | inactive | inactive | inactive | inactive | 3.32 µM (active) | inactive |  |  | 
5 | CC(C)N(CCNC(=O)CN1CCCC1=O)C(C)C | inactive |  |  |  | inactive |  |  |  |  | inactive | inactive | inactive | inactive | inactive | inactive | inactive | inactive | inactive |  | 
6 | CCC(=O)OC1CCC2C3CCC4=CC(=O)CC[C@@]4(C)C3CC[C@]12C (some centres undefined) |  |  |  |  | inactive |  |  |  |  | inactive | inactive | inactive | inactive | inactive | inactive | inactive | inactive |  |  | 
7 | Cc1ccccc1-n1c(Cn2cnc3c(N)ncnc32)nc2cccc(C)c2c1=O | 0.59 µM (active) |  |  |  |  |  |  |  |  | 8.63 µM (active) | 1.53 µM (active) | 1.93 µM (active) |  | 1.31 µM (active) | 1.48 µM (active) | 0.187 µM (active) |  | 0.59 µM (active) | 18.7 µM (active) | inactive
8 | CC[C@@]1(O)C(=O)OCc2c1cc1n(c2=O)Cc2cc3ccccc3nc2-1 | 0.332 µM (active) | inactive | inactive | inactive | 11.8 nM (active) and inactive | inactive |  | inactive | inactive | inactive | 193 nM (active) and 199 nM (active) |  | inactive | 0.0262 µM (active) | 0.0469 µM (active) | 0.0105 µM (active) |  | 0.0235 µM (active) |  | 
9 | O=c1cccc2n1CC1CNC[C@H]2C1 | inactive |  |  |  | inactive |  |  |  |  | inactive | 27.3 µM (active) |  | inactive | inactive | 18.7 µM (active) | 5.9 µM (active) | inactive | 4.69 µM (active) |  | 
10 | CC(=O)N(C)c1cccc(-c2ccnc3c(C(=O)c4cccs4)cnn23)c1 |  |  |  |  | inactive |  |  |  |  | inactive | inactive |  | inactive | inactive | inactive | inactive | inactive | inactive |  | 
11 | O=C(Oc1ccc([N+](=O)[O-])cc1)N1CCC(C(O)(c2ccc3c(c2)OCO3)c2ccc3c(c2)OCO3)CC1 | inactive |  |  |  | inactive |  |  |  |  | inactive | 24.3 µM (active) | 3.06 µM (active) | inactive | inactive | inactive | inactive |  |  |  | inactive
12 | CC(C)(C)[C@]1(O)C[C@@H]2OC(=O)C[C@@]23C(=O)O[C@@H]2OC(=O)[C@H](O)C213 (some centres undefined) | inactive |  |  |  | inactive |  |  |  |  | inactive | inactive | inactive | inactive | inactive | inactive | inactive | inactive | inactive |  | 
13 | CC(=O)NCCc1c[nH]c2ccccc12 | inactive | inactive | inactive | inactive | inactive | inactive | inactive | inactive | inactive | inactive | inactive | inactive | inactive |  |  |  | inactive |  |  | 
14 | O=C(O)C(Cl)Cl | inactive |  |  |  | inactive |  |  |  |  | inactive | inactive | inactive | inactive | inactive | inactive | inactive | inactive | inactive |  | 
15 | CC(=O)Nc1ccc(OC[C@](C)(O)C(=O)Nc2ccc([N+](=O)[O-])c(C(F)(F)F)c2)cc1 | inactive |  |  |  | inactive |  |  |  |  | inactive |  | 10.9 µM (active) |  | inactive | inactive | inactive |  | inactive | inactive | inactive
16 | CC(Cc1ccc(O)cc1)NCC(O)c1cc(O)cc(O)c1 (centres undefined) | inactive | inactive | inactive | inactive | inactive | inactive |  | inactive | inactive | inactive | inactive | inactive | inactive | inactive | inactive | inactive |  | inactive |  | 
17 | Cc1nc(-c2ccc(-c3ccc(C(=O)N4CCc5cc6c(cc54)C4(CCN(C)CC4)CO6)cc3)c(C)c2)no1 | inactive |  |  |  | inactive |  |  |  |  | inactive | inactive | inactive | inactive | inactive | inactive | inactive |  | inactive |  | 16.6 µM (active)
18 | NC(=O)CN1CC(O)CC1=O (centres undefined) | inactive | inactive |  | inactive | inactive | inactive | inactive | inactive | inactive | inactive | inactive | inactive | inactive |  |  |  |  |  |  | 
